According to PubChem BioAssay AID588849 (Broad Institute, 2011):
Measured potencies and affinities stand elsewhere. Active and inactive are the calls of the source. How the calls were made is not given here.

These compounds were tested against CAAX prenyl protease 2 (Homo sapiens) (UniProt Q9Y256) (assay: human Rce1 protease inhibitors, dose response, biochemical, yeast membranes, quenched-peptide fluorescence, cherry-pick (AID 588849)). Details: yeast membrane fractions expressing human Rce1, quenched-peptide fluorescence, 4 h; series mostly up to 10 µM.
Sequence of CAAX prenyl protease 2 (Homo sapiens) (Q9Y256 whole entry, looked up): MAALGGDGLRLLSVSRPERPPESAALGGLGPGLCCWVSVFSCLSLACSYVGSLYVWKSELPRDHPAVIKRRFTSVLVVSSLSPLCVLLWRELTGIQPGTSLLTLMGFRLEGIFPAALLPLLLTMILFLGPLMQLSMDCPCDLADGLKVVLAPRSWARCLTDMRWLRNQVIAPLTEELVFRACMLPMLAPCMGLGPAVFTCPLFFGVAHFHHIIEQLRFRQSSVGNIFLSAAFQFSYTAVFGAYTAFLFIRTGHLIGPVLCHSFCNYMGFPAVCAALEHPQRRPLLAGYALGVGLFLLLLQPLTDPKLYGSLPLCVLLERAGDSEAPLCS

outcome, inactive:
Cc1ccc(C(=O)N/C(=C/c2ccco2)C(=O)Nc2cccc(C(=O)O)c2)cc1
O=C(c1cn(-c2ccccc2)nc1-c1cccs1)N1CCN(c2ccccc2)CC1
c1ccn2cc(-c3ccc4c(c3)OCCO4)nc2c1
O=C(Nc1ncccn1)c1ccc([N+](=O)[O-])cc1
Cc1cc(N2CCOCC2)n2cc(-c3ccccc3)nc2n1
Cc1ccc(N=Cc2c(O)n(C)c(=O)n(C)c2=O)nc1
CC(=O)N[C@@H](C)c1nc2ccccc2n1CCCN1CCN(c2nc(-c3ccc(C)cc3)cs2)CC1
COc1ccc(OC)c(/C=N/NC(=O)Cn2ccnc2C)c1
CCC(=O)Nc1cc(-c2nn(CC(=O)N3CCCCC3)c(=O)c3ccccc23)ccc1N1CCOCC1
C=CCc1cccc(/C=N/NC(=O)COc2ccc(-n3cnnn3)cc2)c1O
COc1cc2c(cc1OC)C(C)N(C(=O)CCNC(=O)c1ccccc1)CC2 (configuration not stated)
Cc1ccc(-c2nc(Nc3ccc(N4CCOCC4)cc3)c3ccccc3n2)cc1
Cc1ccc2c(C)c(C(=O)N(Cc3ccc(F)cc3)C3CCS(=O)(=O)C3)oc2c1 (configuration not stated)
COc1cccc(-c2cc(C(F)(F)F)n3ncc(S(=O)(=O)c4ccccc4)c3n2)c1
O=C(COc1ccc2ccc(=O)oc2c1)NCCc1c[nH]c2ccc(F)cc12
COc1ccc2[nH]c(C(=O)NCCCn3ccnc3)cc2c1
O=C(CSc1n[nH]c(-c2ccc(S(=O)(=O)N3CCCCC3)cc2)n1)Nc1nccs1
